Experimental data published in PubChem BioAssay AID2685 (National Center for Advancing Translational Sciences (NCATS), 2010).
About 2,100 (0.66%) of roughly 320,000 compounds were called active. About 53% were inconclusive and are not listed. The call rests on the fitted dose curve; in most records, active means well fitted inhibition curve with a large enough effect in the signal ratio, with a control signal flat (not every such curve was filed as active); inconclusive means small, poorly fitted or top-dose-only effect, or effect the other way, or a change in a side signal; inactive means flat fitted curve, though single readings scatter; the % refers to the signal ratio. Shown is part of a subset that was picked to be rich in actives.

Assay: qHTS Assay for Lipid Storage Modulators in Drosophila S3 Cells;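 on cell number change: cells counted by Cell Tracker Red CMTPX staining in the red channel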; on lipid storage change, negative = inhibition: on the % scale 0 is the no-effect control and ±100 the full control effect
Conditions: BODIPY lipid droplet fluorescence, 18-24 h, cells fed with added oleic acid; cell number change: measured here: cell count max response; series mostly up to 46.1 µM; lipid storage change, negative = inhibition: at the top concentration
Summary of the method: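 Drosophila S3 cells loaded with oleic acid (400 uM, as added) and compounds at several concentrations; lipid droplets imaged by 488-nm laser-scanning cytometry, 500–530 nm intensity and object ratio to cell channel. Percent activity normalized to 20 uM Triacsin C.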
Potency means the concentration at half of the fitted maximal effect.

| SMILES | lipid storage change, negative = inhibition | cell number change [%] | Potency | outcome |
| --- | --- | --- | --- | --- |
| O=C(Nc1ccc(Cl)c(Cl)c1)OCCNC(=O)c1ccncc1 | 6.78% (inactive) | 19.3 |  |  |
| Cc1cccc(NC(=O)CSc2nc3ccccc3nc2N2CC(C)OC(C)C2)c1 (stereo not given) |  | 8.93 |  | inactive |
| N/C(=N\OC(=O)c1cccc2ccccc12)c1ccc(Br)cc1 |  | 18.1 | 10.3 µM (active) |  |
| CN(C)CCCN(Cc1cc2cc3c(cc2[nH]c1=O)OCCO3)C(=O)NC1CCCCC1 | -6.26% (inactive) | 0.0235 |  |  |
| CCOC(=O)C1CCN(Cc2ccc(OC)c(OCc3ccccc3)c2)CC1 | -14.2% (inactive) | -8.13 |  |  |
| O=c1c(Cl)c(NCc2ccco2)cnn1C12CC3CC(CC(C3)C1)C2 | -19% (inactive) | -8.21 |  |  |
| COc1ccc(NC(=O)c2ccc(C(=O)Nc3ccc(OC)cc3OC)cc2)c(OC)c1 | -1.09% (inactive) | 1.2 |  |  |
| O=C(/C=C/c1cccc([N+](=O)[O-])c1)NCCN1C(=O)S/C(=C\c2ccc(F)cc2)C1=O | 7.68% (inactive) | 13.9 |  |  |
| O=C(O)CCCC(=O)Nc1ccccc1C(=O)N1CCCC1 |  | 0.517 | 4.61 µM (active) |  |
| O=C(CCn1[nH]c(=O)c2ccccc2c1=O)NCCO |  | 1.53 | 11.6 µM (active) |  |
| Cc1nc2ccc(NC(=S)NC(C)C)cc2nc1C | 7.57% (inactive) | -1.16 |  |  |
| Cc1cc(C)c(C)c(S(=O)(=O)N2CCC(C(=O)N3CC(C)CC(C)C3)CC2)c1C (stereo not given) |  | -11.8 |  | inactive |
| CCCOc1ccc(N2C(=O)C3ON(c4ccccc4)C(CCC)C3C2=O)cc1 (stereo not given) |  | 10.7 | 18.4 µM (active) |  |
| CCN1C(=O)/C(=c2\sc3nc(=O)c(Cc4ccccc4)nn3c2=O)c2ccccc21 |  | 6.19 |  | inactive |
| O=C(C1=C[C@@H](c2coc3ccccc3c2=O)C[C@@H](OCCCCO)O1)N1CCN(Cc2ccc3c(c2)OCO3)CC1 | -7.19% (inactive) | -4.69 |  |  |
| CCN(CC)c1nc(SCC(=O)O)nc(N(CC)CC)n1 |  |  |  | inactive |
| Cc1noc(C)c1COc1ccc(C(=O)NNC(=O)c2ccccc2)cc1 | 12.6% (inactive) | 2.9 |  |  |
| Cc1ccc(S(=O)(=O)NCCC(=O)NCCOc2ccccc2)cc1 | -20.7% [at 0.0737 µM] (inactive) | 2.02 |  |  |
| CCCNc1c(F)c(F)c2c(C)c3ccccc3nc2c1F |  | 13.7 | 14.6 µM (active) |  |
| O=C(COC(=O)CNC(=O)c1ccco1)Nc1ccc(Cl)cn1 |  |  |  | inactive |
| C=CCN1C(=O)C2(OCCCO2)c2cc(Cl)ccc21 |  | 7.73 | 4.11 µM (active) |  |
| COc1ccc(C2CCCN2C(=O)Nc2ccc(Cl)cc2)cc1OC (stereo not given) | -5.01% (inactive) | -6.06 |  |  |
| O=[N+]([O-])c1ccccc1/C=N\N1CCN(c2ccccc2)CC1 | -22% (inactive) | 0.964 |  |  |

| SMILES | lipid storage change, negative = inhibition | cell number change [%] | Potency | outcome |
| --- | --- | --- | --- | --- |
| Cc1noc(C)c1C(=O)Nc1nnc(CC(C)C)s1 | -7.24% (inactive) | 23.9 |  |  |
| COc1ccc(OC)c(NC(=O)CCN2CCN(Cc3ccccc3)CC2)c1 | 16.5% (inactive) | -0.977 |  |  |
| NCCNC[C@@H]1COC2(CCCCCCCCCCC2)O1 | -8.63% (inactive) | 6.45 |  |  |
| O=C(Nc1cccc2ncccc12)c1ccc([N+](=O)[O-])o1 |  | 26.1 | 16.4 µM (active) |  |
| COc1ccccc1Nc1nnc(SCC(=O)c2cc(C)n(CC3CCCO3)c2C)s1 (stereo not given) | 26% (inactive) | 4.55 |  |  |
| CC(=O)N1c2ccccc2NC2=C(C(=O)CCC2)C1c1ccc(F)cc1 (stereo not given) | 0.776% (inactive) | 1.82 |  |  |
| Cc1cc(C(=O)N(C)Cc2c(F)cccc2Cl)c2ccccc2n1 |  | -7.26 | 5.17 µM (active) |  |
| CC(=O)c1ccc(S(=O)(=O)N2CCCc3ccccc32)cc1 | 11.7% (inactive) | 13.2 |  |  |
| COc1ccc(CCNC(=O)CN(Cc2ccc(Cl)cc2)S(C)(=O)=O)cc1OC |  | 5.74 |  | inactive |
| CC1CC(NC(=O)c2cc3c(=O)n4ccccc4nc3n2C)CC(C)(C)C1 (stereo not given) |  | 3.3 | 18.4 µM (active) |  |
| CCCN1CCc2c(sc(NC(=S)NC(=O)c3ccccc3)c2C#N)C1 | -2.06% (inactive) | 3.88 |  |  |
| COc1cccc(CNC(=O)CCn2c(=O)c3cccn3c3cccnc32)c1 | -26% (inactive) | 1.83 |  |  |
| CC(C)CCNC(=O)CN(CC1CCCO1)C(=O)CCC(=O)Nc1nccs1 (stereo not given) | 22.3% (inactive) | 9.95 |  |  |
| COCCn1nnnc1C(c1ccc(OC)cc1)N1CCN(C(=O)c2ccco2)CC1 (stereo not given) |  | 10.8 |  | inactive |
| COc1ccc2ccccc2c1/C=N/NC(=O)c1ccc([N+](=O)[O-])cc1 | -10.6% (inactive) | -15.8 |  |  |
| O=S(=O)(c1ccccc1)c1nnn2c1nc(NC1CCN(Cc3ccccc3)CC1)c1cc(Cl)ccc12 |  | -5.44 | 18.4 µM (active) |  |
| CC(=O)n1cc([C@@H]2C=C(C(=O)NCc3ccccc3)O[C@H](OCCCCO)C2)c2ccccc21 | -13% (inactive) | -1.9 |  |  |
| O=C(CN1CCN(Cc2ccccc2)CC1)N1CCN(c2ccccc2)CC1 | 9.16% (inactive) | 9.09 |  |  |
| COc1cc(/C=C/C(=O)Nc2ccc3nc4n(c(=O)c3c2)CCCC4)cc(OC)c1OC | 0.128% (inactive) | -7.64 |  |  |
| Cc1ccc(C)c(C2C(=O)c3ccccc3C2=O)c1 | -0.949% (inactive) | -8.26 |  |  |
| Cc1ccc(S(=O)(=O)CCc2nc3ccccc3s2)cc1 | 3.52% (inactive) | -0.805 |  |  |
| Cn1ncc(Br)c1C(=O)Nc1ccc(F)cc1F | 7.86% (inactive) | 0.403 |  |  |
| Cc1nnc(SCC(=O)N2CCN(S(=O)(=O)c3ccc(Cl)cc3)CC2)n(N)c1=O |  | -9.35 |  | inactive |

| SMILES | lipid storage change, negative = inhibition | cell number change [%] | Potency | outcome |
| --- | --- | --- | --- | --- |
| Nc1ccc(-n2nnnc2CN2CCOCC2)cc1 | 10.8% (inactive) | 0.0095 |  |  |
| CC(=O)N1CCN(c2ccccc2NC(=O)COc2cc(C)cc(C)c2)CC1 | -100% (inactive) | 13.5 |  |  |
| Cc1ccc(/C=C/C(=O)Nc2sc(C)c(C)c2C(=O)OC(C)C)o1 | -0.0019% (inactive) | 0.157 |  |  |
| COCCN(C(=O)CNC(=O)c1cccs1)C(C(=O)NC1CCCCC1)c1ccco1 (stereo not given) | 6.95% (inactive) | -12.2 |  |  |
| Cc1ccc([N+](=O)[O-])cc1NC(=O)CN(C)CCOc1ccccc1 | 14.4% (inactive) | 12 |  |  |
| Cn1cncc1C#Cc1ccc2cc(CCO)oc(=O)c2c1 |  | 17.2 | 1.3 µM (active) |  |
| CCC(=O)NC1(Cc2ccc(O)cc2)CCCCC1 | -26.5% (inactive) | -37.5 |  |  |
| O=C(CSc1nnc(-c2ccncc2)n1-c1ccccc1)Nc1ccc(C(=O)O)cc1 | 2.17% (inactive) | 4.34 |  |  |
| CC(C)C[C@H](NC(=O)NCc1ccc(Cl)cc1)C(=O)O |  | -1.47 | 6.51 µM (active) |  |
| Cc1cc(C)n(-c2nnc(C)c(=O)[nH]2)n1 |  |  |  | inactive |
| O=C(O)c1cc(-c2ccc(Cl)c(Cl)c2)n(-c2ccc(F)cc2)n1 | 1.09% (inactive) | 20.6 |  |  |
| O=C(O)c1ccccc1N/N=C/C1=C(N2CCOCC2)C(=C\c2ccccc2)/CC1 |  |  |  | inactive |
| CCN(C(=O)c1ccccc1Cl)c1ccccc1 |  |  | 23.1 µM (active) |  |
| CCc1ccc(/C=C(\C)C(=O)c2c(C)cc(C)[nH]c2=O)cc1 | 3.7% (inactive) | -0.605 |  |  |
| Cc1cccc(OCC(=O)N2CCN(C(=O)c3ccc([N+](=O)[O-])cc3)CC2)c1 | 9.63% (inactive) | 2.07 |  |  |
| O=C(Nc1ccc(F)cc1)/C(=C1/CCCCCN1)[N+](=O)[O-] | -9.09% (inactive) | 18.2 |  |  |
| CCCCn1c(=O)nc2n(-c3ccc(Cl)cc3)c3ccccc3cc-2c1=O | 16.3% (inactive) |  |  |  |
| O=C(CSc1nnc(-c2ccccc2Cl)o1)N1CCCCC1 |  |  |  | inactive |
| O=C(Nc1ccccn1)c1cc2ccccc2o1 | 2.25% (inactive) | -2.14 |  |  |
| Cc1c(NC(=O)COc2cccc(F)c2)c(=O)n(-c2ccccc2)n1C | -1.11% (inactive) | -5.04 |  |  |
| O=C(NN=C1C2CC3CC1CC(Cl)(C3)C2)c1ccccn1 | 8.32% (inactive) | 10.9 |  |  |
| COc1ccc(C(C(=O)NC2CCCC2)N(C(=O)c2snc(C(N)=O)c2N)c2cc(C)ccc2OC)cc1OC (stereo not given) | -18.1% (inactive) | -1.28 |  |  |
| CCCCn1c(-c2ccc(OC)cc2)nc2c(=O)n(C)c(=O)[nH]c21 | 4.44% (inactive) | 12.4 |  |  |

| SMILES | lipid storage change, negative = inhibition | cell number change [%] | Potency | outcome |
| --- | --- | --- | --- | --- |
| c1coc(C2Nc3cccc4cccc(c34)N2)c1 |  | -0.664 |  | inactive |
| CN1C(=S)SC(N(O)C(=O)Nc2ccc(Cl)c(Cl)c2)C1(C)C (stereo not given) | -7.63% (inactive) | -15 |  |  |
| Cc1c(C(N)=O)sc2ncn(CC(=O)N(C)C3CCCCC3)c(=O)c12 | -24.6% (inactive) | 7.26 |  |  |
| CCCCCC(=O)Nc1nc(C)c(-c2csc(Nc3ccc(Cl)cc3)n2)s1 | 3.71% (inactive) | -19 |  |  |
| O=C(CSc1ccc(F)cc1)N1CCOCC1 | -1.33% (inactive) | 7.13 |  |  |
| O=c1oc(-c2cccc([N+](=O)[O-])c2)nc2ccccc12 | 12% (inactive) | 0.88 |  |  |
| COc1ccc(C2C(C#N)=C(N)OC3=C2C(=O)CC(C)(C)C3)cc1Cn1nc(C)c([N+](=O)[O-])c1C (stereo not given) | 9.69% (inactive) | 4.05 |  |  |
| CCn1c(CSCc2ccc(C)cc2)nnc1SCC(=O)NCc1ccccc1 |  | -15.2 | 20.6 µM (active) |  |
| COc1ccc(C2C(C(=O)c3ccc(C)o3)=C(O)C(=O)N2Cc2cccnc2)cc1OC (stereo not given) |  | 1.8 | 0.13 µM (active) |  |
| C=C(C)C(=O)N1CC2(CC(c3cccc(NC(=O)CC(c4ccccc4)c4ccccc4)c3)=NO2)C[C@H]1C(N)=O (stereo not given in full) | 7.73% (inactive) | -5.55 |  |  |
| CC1CC(C)CN(C(=O)CNC(=O)c2sc3ccccc3c2Cl)C1 (stereo not given) |  | -1.35 | 1.46 µM (active) |  |
| CC(C)Cc1nnc(NC(=O)C2CCN(C(=O)c3ccc(F)cc3)CC2)s1 |  |  |  | inactive |
| O=C(NC1CCOC1)c1ccc(OC2CCN(CCc3ccccc3)CC2)cc1 (stereo not given) | -5.98% (inactive) | -24 |  |  |
| COc1ccc2c(C)cc(N3CCOCC3)nc2c1 |  | -8.65 | 4.61 µM (active) |  |
| O=C(CNS(=O)(=O)c1ccc(Br)s1)NC1CCCc2ccccc21 (stereo not given) | 19% (inactive) | -8.37 |  |  |
| COc1ccc(OC)c(S(=O)(=O)N2CCC(C(=O)N3CCCCCC3)CC2)c1 | -21.6% (inactive) | 10.5 |  |  |
| CCc1ccc(/C=C2\SC(=S)N(CCC(=O)NC3=NCCS3)C2=O)cc1 | -19.7% (inactive) |  |  |  |
| Cc1cc(C)nc(NC(=O)/C=C/c2cccs2)c1 | 20.5% (inactive) | -8.29 |  |  |
| Cc1cc(=O)n2nc(N3CCC(C(=O)N4CCN(C)CC4)CC3)sc2n1 |  | 5.43 | 6.51 µM (active) |  |
| CCC(CC)C(=O)N(c1ccc(F)cc1)C1C=CS(=O)(=O)C1 (stereo not given) |  | -1.72 |  | inactive |
| O=C1CCCN1c1ccc(S(=O)(=O)N2CCCCC2)cc1[N+](=O)[O-] | 2.6% (inactive) | 14.2 |  |  |
| Cc1ccc(/C=N/NC(=O)c2ccc(Br)o2)s1 |  | -8.7 | 3.66 µM (active) |  |
| CC(=O)Nc1ccc(NC(=O)CNC(=O)c2sc3ccccc3c2Cl)cc1 | -4.95% (inactive) | 0.461 |  |  |
